# Screening data from PubChem BioAssay.
# Sampled rows, rich in hits. Any-hit rate of the full collection: about 12%.
# BAZ2B block: BAZ2B (human) inhibition. Q9UIF8. AlphaScreen BAZ2B-H3K14Ac peptide displacement. Potency, µM (top dose mostly 114 µM), without a hit: top-dose activity change, negative = inhibition, usual class: inhibitors. 4.4% of 360,000 active; note: potency is the fitted concentration of half-maximal effect; % is set by controls: 0 for no effect and ±100 for the full control effect; nearly all actives have a fitted effect of over 60% in size
#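 Complex of BAZ2B and biotin-H3K14Ac (50 nM apiece) forms over 30 min at RT, then faces library compounds up to 110 uM for another 30 min; AlphaScreen beads added, 20 min dark incubation, luminescence read.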
# HP1b chromo inh: HP1-beta chromodomain-methylated histone interaction inhibition; 0.56% of 390,000 active; AID 540317; AlphaScreen HP1-beta / biotin-H3K9me3 peptide binding; Potency, µM (titrated, usually from 114 µM), inactives show top-dose activity change, negative = inhibition, actives largely listed as inhibitors; note: potency is the fitted concentration of half-maximal effect; nearly all actives have a fitted effect of over 70% in size
# Target sequence (P83916 whole entry, looked up): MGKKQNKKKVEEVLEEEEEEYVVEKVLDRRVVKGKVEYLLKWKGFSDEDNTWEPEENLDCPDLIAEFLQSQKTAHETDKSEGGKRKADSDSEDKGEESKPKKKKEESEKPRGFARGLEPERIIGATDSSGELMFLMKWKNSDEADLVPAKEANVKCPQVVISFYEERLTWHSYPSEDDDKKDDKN
#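 HP1-beta protein (50 nM final) preincubated 30 min at room temperature with biotinylated H3(1-18)K9me3 peptide (50 nM) in PBS pH 7.4, 0.01% Tween-20, then compound added for 30 min. AlphaScreen streptavidin donor/nickel chelate acceptor beads (10 ug/mL final), 30 min dark, luminescence read.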
# JMJD2A Tudor inh: blocks the human JMJD2A Tudor domain | O75164 | AlphaScreen JMJD2A-Tudor / H3K4me3 peptide binding | Potency, µM (highest dose often 114 µM), inactives show at the top dose activity change, negative = inhibition, actives largely listed as inhibitors | 4.4% of 390,000 active | AID 504339; note: potency is the fitted concentration of half-maximal effect; % is set by controls: 0 for no effect and ±100 for the full control effect; nearly all actives have a fitted effect of over 50% in size
# PLK1 PBD block: inhibitors of human PLK1 polo-box domain binding | AID 720504 | P53350 | Potency, µM, inactives show max response, negative = inhibition, actives largely listed as inhibitors | 2.8% of 360,000 active | Plk1 PBD binding of FITC phosphopeptide, fluorescence polarization; note: potency is the fitted concentration of half-maximal effect; series mostly up to about 57 µM; % is set by controls: 0 for no effect and ±100 for the full control effect; nearly all actives have a fitted effect of over 65% in size
# Target sequence (P53350 whole entry, looked up, the tested form may be a part): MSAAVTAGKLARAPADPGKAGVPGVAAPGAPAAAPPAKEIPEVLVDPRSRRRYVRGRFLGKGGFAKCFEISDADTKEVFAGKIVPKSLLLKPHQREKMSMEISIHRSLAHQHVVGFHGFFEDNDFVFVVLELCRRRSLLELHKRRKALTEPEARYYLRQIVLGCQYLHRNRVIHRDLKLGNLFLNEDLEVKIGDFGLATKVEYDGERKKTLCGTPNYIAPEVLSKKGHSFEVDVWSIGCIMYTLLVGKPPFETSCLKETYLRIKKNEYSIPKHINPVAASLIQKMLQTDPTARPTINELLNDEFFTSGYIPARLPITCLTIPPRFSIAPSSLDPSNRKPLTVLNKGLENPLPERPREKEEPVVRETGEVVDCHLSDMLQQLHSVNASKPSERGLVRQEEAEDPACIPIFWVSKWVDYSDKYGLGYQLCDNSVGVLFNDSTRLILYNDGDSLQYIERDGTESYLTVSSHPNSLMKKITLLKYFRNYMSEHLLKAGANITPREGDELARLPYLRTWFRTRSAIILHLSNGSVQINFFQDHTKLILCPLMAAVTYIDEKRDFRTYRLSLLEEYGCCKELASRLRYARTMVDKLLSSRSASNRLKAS
# G9a inh: inhibitors of human histone lysine methyltransferase G9a; G9a H3K9 monomethylation, AlphaScreen, 2 h; Potency, µM (top dose mostly 102 µM), inactives show at the top dose activity, negative = inhibition, most hits filed as inhibitors; 8.8% of 350,000 active; AID 504332; note: potency is the fitted concentration of half-maximal effect; % is set by controls: 0 for no effect and ±100 for the full control effect; nearly all actives have a fitted effect of over 75% in size
#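 Enzyme 20 nM + cpd, 15 min RT; add b-H3K9 pep 500 nM / SAM 20 uM; 2 h RT; anti-H3K9me1 Ab 0.5 ug/mL + SA donor / anti-rabbit acceptor beads 20 ug/mL each, 10 min; AlphaScreen read.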
# PI5P4Ka inh: blocks human PI5P4K alpha kinase activity; max response, %; AID 652105; 1.2% of 330,000 active; PI5P4Kalpha enzyme, ADP-Glo luminescence, 60 min; stronger effect = lower value; P48426; active = max response of -50% or lower; inconclusive = between -30% and -50%; inactive = -30% or higher; note: value at the top dose of about 77 µM; % is set by controls: 0 for no effect and ±100 for the full control effect
#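 PI5P4Kalpha ADP-Glo assay; 5 microM ATP final; 60 min RT reaction; HEPES pH 7.4/EGTA/CHAPS, 5% DMSO; controls lacking substrate or enzyme; luminescent end-point.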
# * marks the source's active call; other numbers are inactive results; ? = inconclusive; · = no result given; [ ] = another dose, or the depositor's remark. Unless noted, calls come from the whole dose curve; as a rule, active = well fitted curve in the direction sought with a large enough effect; inconclusive = small, poorly fitted or top-dose-only effect, or another doubt; inactive = no such curve, though single readings can be large; an effect the other way counts as inactive or inconclusive.
SMILES,BAZ2B block,HP1b chromo inh,JMJD2A Tudor inh,PLK1 PBD block,G9a inh,PI5P4Ka inh
CSCCC(NS(=O)(=O)c1ccccc1F)C(=O)N1CCCCCCC1 (stereo unspecified),-6.3%,9.8%,-15.1%,5.0%,0.9%,-2.9
C=C(C)CNC(=S)Nc1cccc(N)n1,?,9.3%,-20.6%,-16.2%,1.26µM*,?
COc1ccc(NC(=O)CN2C(=O)c3ccccc3S2(=O)=O)cc1S(=O)(=O)N1CCOCC1,7.8%,16.6%,-11.7%,0.2%,50.1µM*,1.8
O=C(COc1coc(CN2CCCc3ccccc32)cc1=O)Nc1ccc([N+](=O)[O-])cc1,-8.9%,8.1%,-17.9%,-10.0%,11.2µM*,-2.4
CC1CN(CCOc2cccc(Oc3ccccc3)c2)CC(C)O1 (stereo unspecified),50.1µM*,?,20µM*,-1.7%,10µM*,3.7
O=C(CNCC1CCCCC1)Nc1ccc(OC(F)(F)F)cc1,50.1µM*,-25.0%,3.55µM*,-9.0%,8.91µM*,-0.7
O=C(NC1CCCCC1)C(c1ccc(-c2ccccc2)cc1)n1c(=O)c(-c2ccco2)nc2ccccc21 (stereo unspecified),·,·,·,?,·,-92.0*
CCOC(=O)c1c(C)[nH]c(C)c1C(=O)COC(=O)c1ccccc1O,-34.3%,7.5%,-20.7%,-11.0%,50.1µM*,0.1
Cc1ccc(CNC(=O)C2CCN(C(=O)c3cnn(-c4ccccc4)c3-n3cccc3)CC2)cc1,-25.0%,14.4%,-13.8%,·,-5.3%[59 µM],·
COCc1cc(C)nc2c1C(=O)NC(c1ccc(Br)cc1)N2Cc1ccccc1 (stereo unspecified),-17.2%,30.7%,0.0%,·,0.2%[59 µM],·
CCC(C)NC(=O)CCCN1C(=O)CCn2nc(-c3cccn3C)cc21 (stereo unspecified),-25.9%,2.8%[57 µM],-20.4%,·,-20.1%[59 µM],·
COc1ccc(C)cc1NC(=O)CSc1nc(=O)n(Cc2ccncc2)c2c1CCC2,-3.3%,7.7%,-17.2%,·,15.0%[59 µM],·
CCOc1cc(N2CCOCC2)c(OCC)cc1NC(=O)Cc1cccc(OC)c1,?,-16.9%,?,-2.0%,50.1µM*,-13.1
O=C(NC1CCCCCC1)C(=O)NC1CC1,?,46.1%,-2.1%,2.7%,·,-0.3
NC(=O)CC(NC(=O)c1cccc(Br)c1)c1ccc(NC2CCCCCCCCCCC2)c([N+](=O)[O-])c1 (stereo unspecified),-34.2%,20.2%,-9.8%,6.5%,70.8µM*,14.7
COC(=O)c1ccc(-c2csc(NC(=O)C3=COCCO3)n2)cc1,·,0.8%,-19.1%,-8.4%,·,4.6
COC(=O)c1c(NC(=O)COc2cccc(C(F)(F)F)c2)sc2c1CCCC2,1.1%,0.3%,-4.6%,·,8.91µM*,·
CC1CCC2C(C1)c1sc(=O)[nH]c1SC2(C)C (stereo unspecified),?,-0.1%,?,-6.1%,50.1µM*,·
Brc1ccccc1OCCCN1CCCC1,?,?,10µM*,2.5%,·,-1.2
CC1(C)C2CCC(C2)C1(C)NC(=O)CNC1CCCCC1 (stereo unspecified),50.1µM*,-26.0%,-33.8%[11.4 µM],-9.4%,12.6µM*,0.4
CC(OC(=O)CN1C(=O)NC2(CCCC2)C1=O)c1ccc(F)cc1 (stereo unspecified),1.1%,35.2%,-14.8%,-2.4%,2.2%[12.7 µM],8.6
COc1ccc(-c2nc3ccccc3n3c(-c4cccc(C)c4)c4c(=O)n(C)c(=O)n(C)c4c23)cc1OC,-1.7%,16.9%,-34.7%,·,-4.9%[59 µM],·
Cc1ccc(-c2nc(CS(=O)CC(=O)NCCCc3ccccc3)c(C)o2)cc1 (stereo unspecified),-27.2%,19.5%,-17.3%,-24.9%,?,1.8
COc1ccccc1-n1c(=S)sc2c(=O)n(Cc3ccco3)c(SC)nc21,-37.8%,-34.3%,?,?,12.6µM*,·
COc1ccc2c(c1)cc1c(=O)n(CC(=O)NCCc3ccccc3)nc(C)n12,-1.5%,53.6%,10.5%,·,-3.0%[59 µM],·
SMILES,BAZ2B block,HP1b chromo inh,JMJD2A Tudor inh,PLK1 PBD block,G9a inh,PI5P4Ka inh
Cc1cn([C@H]2C[C@H](O)[C@@H](CNCc3cccc(OC4CCCC4)c3)O2)c(=O)[nH]c1=O,·,·,·,-4.4%,·,-1.8
CCc1cccc2c(-c3ccccc3)nc(SCC(=O)Nc3ccccc3OC)nc12,-0.6%,63.8%,-19.5%,·,19.4%[59 µM],·
O=C(Nc1ccccc1N1CCCCC1)c1ccc([N+](=O)[O-])o1,11.2µM*,44.7µM*,?,-2.8%,11.2µM*,3.1
N#CC(=C(O)COC(=O)Cc1c[nH]c2ccccc12)c1nc2ccccc2[nH]1,·,-7.6%,-31.7%,-4.1%,·,-54.0*
Oc1ccc(C(=S)N2CCN(c3cccc(Cl)c3)CC2)cc1,39.8µM*,?,56.2µM*,8.44µM*,5.01µM*,-3.7
COc1ccc(NC(=O)O/N=C/c2ccccc2)cc1,-13.0%,-6.8%,-22.9%,4.3%,-0.1%,-1.5
Cc1nc2c3ccccc3nc(NNC(=O)CCC(=O)N3CCN(c4ccccc4F)CC3)n2n1,-9.8%,46.5%,-13.8%,-8.5%,6.4%,1.0
COc1cccc(/C=N/Nc2cc(N3CCOCC3)ncn2)c1O,2.82µM*,36.8%,44.7µM*,1.0%,45.1%,-97.7*
c1cc2c(cc1OCCNC1CCCC1)CCC2,56.2µM*,·,·,·,22.4µM*,·
COc1ccccc1NS(=O)(=O)c1ccc(OC)c([N+](=O)[O-])c1,-12.9%,-7.5%,-22.5%,-13.8%,2.8%,-17.0
O=C(N/N=C/C=C/c1ccco1)/C(=C/c1ccccc1)NC(=O)c1ccccc1,-4.3%,-21.4%,79.4µM*,29.9µM*,28.2µM*,-57.0*
Cc1ccc(NC(=O)c2sc3nc(CCl)[nH]c(=O)c3c2C)c(C)c1,-20.1%,29.0%,-28.5%,?,35.5µM*,-20.0
Cc1ccc(Cc2nc3ccccc3nc2SCC(=O)N2CCCc3ccccc32)cc1,3.6%,25.4%[57 µM],-17.5%,·,15.3%[59 µM],·
COc1ccc(-n2nc(C(=O)NCC(=O)Nc3ccccn3)c3ccccc3c2=O)cc1Cl,?,83.2%,31.6µM*,-1.1%,3.4%[0.0925 µM],7.6
C[C@@H]1CCCCO[C@H](CN(C)S(=O)(=O)c2cn(C)cn2)[C@@H](C)CN([C@H](C)CO)C(=O)c2cc(NC(=O)c3ccncc3)ccc2O1,·,·,·,-22.7%,·,-3.7
COc1ccc(-c2nc3cnc(N4CCOCC4)nc3n(-c3ccc(OC)cc3)c2=O)cc1,·,·,·,·,3.0%[0.501 µM],·
O=C(N/N=C/c1ccc(OC(=O)c2ccccc2)c([N+](=O)[O-])c1)c1ccc(O)cc1,-8.5%,16.7%,-20.5%,?,-9.7%[59 µM],-78.7*
Cc1cccc(C(=O)NC(=S)Nc2ccc(S(=O)(=O)N(C)c3ccccc3)cc2)c1,-3.4%,-8.6%,-25.1%,-15.4%,?,-1.4
CN1CCCN(S(=O)(=O)c2ccccc2)c2nc3ccccc3nc21,42.4%,200.9%,71.9%,-11.8%,?,3.9
COc1ccc(N2CCN(C(=O)C(=O)c3cn(CC(=O)N4CCCCCC4)c4ccccc34)CC2)cc1,?,?,?,-13.2%,70.8µM*,1.1
O=S1(=O)CCOCCN1Cc1ccc(Cl)cc1Cl,0.1%,·,·,·,·,·
c1cc(CNc2ccc(N3CCOCC3)cc2)ccn1,?,-15.4%,-34.3%,-10.3%,39.8µM*,4.9
COc1cccc(/C=C/C(=C2/C(=O)N(c3ccccc3)N=C2C)c2ccc(Br)cc2)c1OC,1.26µM*,-20.5%,-31.4%,-9.9%,?,-1.9
COc1ccccc1N=Nc1c(O)[nH]c2ccc(Br)cc12,3.2%,-2.1%,44.7µM*,?,-9.6%,0.2
Cc1ccc(N2CCN(C(=O)NCc3noc4ccc(C)cc34)CC2)c(C)c1,-35.3%,28.8%,-14.7%,·,-23.2%[59 µM],·
